Screening results as filed in PubChem BioAssay.
VHR inh abs = blocks human VHR1 dual specificity phosphatase; recombinant VHR phosphatase, pNPP absorbance; inhibition, % at 13.3 µM; actives 0.52% (n = 290,000); AID 1654; in the data active = inhibition above about 50%
Target sequence (P51452 whole entry, looked up): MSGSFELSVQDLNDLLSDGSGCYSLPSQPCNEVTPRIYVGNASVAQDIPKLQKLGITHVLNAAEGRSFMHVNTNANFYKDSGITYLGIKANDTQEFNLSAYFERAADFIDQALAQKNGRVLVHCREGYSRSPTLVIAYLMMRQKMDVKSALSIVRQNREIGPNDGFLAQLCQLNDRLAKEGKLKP
RecA intein inh = Mtb RecA intein splicing inhibition; cell-free RecA intein splicing, fluorescence; inhibition, % (concentration not given with the values); actives 0.75% (n = 290,000); in the data active = inhibition above about 30%;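 note: 0% = vehicle wells and 100% = reference inhibitor control wells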
3CLpro inhibitor = SARS-CoV 3CLpro protease inhibition | recombinant SARS-CoV 3CLpro, quenched FRET peptide cleavage | actives 0.14% (n = 290,000) | P0C6X7 | inhibition, % at 6 µM; in the data active = inhibition above about 12%
CCHFV vOTU inh = CCHFV vOTU protease inhibition | inhibition, % at 11.5 µM | actives 0.55% (n = 370,000) | Pep-AMC fluorescence | AID 651958; in the data active = inhibition above about 30%; note: 0% = vehicle wells with enzyme and 100% = no enzyme wells
PriA SSB inh = blocks PriA binding to SSB C-terminal tail; AlphaScreen SSBct-PriA binding, biotinylated peptide; inhibition, % at 33 µM; actives 0.6% (n = 430,000); AID 1272365; in the data active = inhibition mostly above about 37%, no sharp cut-off; inactive = mostly below about 20%;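 note: plate controls were negative control peptide for no effect and reference peptide for full effect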
GFP chromo cs = counter-screen GFP chromophore formation inhibition | cell-free GFP chromophore formation, fluorescence | AID 434968 | shares compounds with RecA intein inh | EC50, µM | actives 83% (n = 2,100); call rule not given here
* marks the source's active call; other numbers are inactive results; / = no result given. Shown are actives, neighbours in structure and some others; about 1.7% of the full set was active somewhere.

SMILES	VHR inh abs	RecA intein inh	3CLpro inhibitor	CCHFV vOTU inh	PriA SSB inh	GFP chromo cs
CS[C@H]1CCN(C(=O)Cc2ccccc2Cl)C1	/	/	/	/	-14	/
[O-]C1=N/[N+](=C/c2ccccc2Cl)CC1	4	70*	-3	3	3	17*
CCc1[nH]nc2c1C1(CCN(C(=O)c3ccccc3)CC1)C(C#N)=C(N)O2	-8	67*	1	-3	-14	29*
Cc1oc2c(c1C(=O)NCc1cccnc1)C(=O)c1ccccc1C2=O	-11	75*	4	/	1	0.62*
CC(=O)N1CCC2(CC1)C(C#N)=C(N)Oc1n[nH]c(CSc3ccc(C)cc3)c12	12	74*	-6	-11	-25	23*
CCc1nnc(NS(=O)(=O)c2ccc(NS(=O)(=O)c3ccccc3[N+](=O)[O-])cc2)s1	-7	-3	-1	-3	-8	/
CCN(CC)CC(=O)Nc1sc(C)cc1C(=O)c1ccccc1	6	-1	-3	-5	1	/
Cc1ccc(S(=O)(=O)N2c3ccccc3OCC2c2ccccc2)cc1 (stereo not drawn)	13	-1	1	-2	-16	/
CN(C)CCOCCOc1ccc(Cl)cc1Br	-15	-1	1	1	-3	/
O=C(Nc1ccon1)C1(c2cccs2)CCCC1	/	/	/	/	-12	/
CC(C)c1[nH]nc2c1C(c1cccs1)C(C#N)=C(N)O2 (stereo not drawn)	-3	62*	0	8	-15	28*
NC(=NOC(=O)c1cc(Cl)ccc1Cl)c1ccccn1	/	/	/	/	-19	/
O=C(CSC1=Nc2cccnc2Nc2ccccc21)Nc1cccc(Cl)c1	/	/	/	/	33	/
O=C1C(=O)c2ccccc2C(O)=C1CCCCl	-1	60*	3	/	10	12*
COc1ccc(NC(=O)/C(Cl)=C(/Cl)S(=O)(=O)Cc2ccccc2)cn1	33	76*	-3	8	-5	7.5*
Oc1cccc(C=Nc2cccc3ccccc23)c1O	1	31*	4	4	24	15*
CCOC(=O)/C(C#N)=N/Nc1ccc(S(=O)(=O)N2CCc3ccccc32)cc1	-7	2	6	9	/	/
COC(=O)c1ccccc1NC(=O)CC1CSc2nc(C(C)C)cc(=O)n21 (stereo not drawn)	/	/	/	/	-2	/
Cc1[nH]c2ccc(F)cc2c1CCN(Cc1cccnc1)C(=S)Nc1ccc(F)cc1	-3	40*	-2	6	6	>38
O=C(Nc1ccc(Cl)cc1)c1sccc1S(=O)(=O)N1CCN(c2ccccc2)CC1	/	/	/	/	-9	/
CCN(CC)C(=O)c1ccc2c(c1)C1C(Cl)C(Sc3ccccc3[N+](=O)[O-])CC1C(C(=O)O)N2 (stereo not drawn)	-1	36*	-13	/	64*	23*
CSc1ccccc1NC(=O)C(=O)NCCC(O)c1ccco1 (stereo not drawn)	/	/	/	/	5	/
Cc1csc(C(=O)Nc2cnoc2)c1	/	/	/	/	9	/
COc1ccccc1[C@@H]1CC(c2cccc(NS(C)(=O)=O)c2)=NN1c1nc(-c2ccccc2)c2cc(Cl)ccc2n1	/	/	/	/	-2	/
CCOc1ccc(CN(C)C(=O)CCNC(=O)c2ccco2)cc1	/	/	/	5	1	/
SMILES	VHR inh abs	RecA intein inh	3CLpro inhibitor	CCHFV vOTU inh	PriA SSB inh	GFP chromo cs
CC(C)CN1C(=O)CC(Nc2ccc(N(C)C)cc2)C1=O (stereo not drawn)	/	/	/	/	31	/
CC(C)(C)c1c(Cl)c(O)c(-c2ccccc2)c(=O)n1-c1ccccc1	-3	31*	8	19	0	>38
Cc1ccccc1CS(=O)(=O)c1nnc([C@H](Cc2ccccc2)NC(=O)OC(C)(C)C)o1	6	41*	5	3	-22	12*
Cc1[nH]c2ccccc2c1/C=N/Nc1nc2ccccc2[nH]1	-12	34*	-13	-2	/	>38
O=C1c2[nH]nc(-c3ccccc3O)c2C(c2cccc(Cl)c2)N1Cc1ccco1 (stereo not drawn)	-1	34*	7	6	29	>38
Cc1[nH]c2ccccc2c1CCNC(=O)c1ccc2c(c1[N+](=O)[O-])C(=O)c1ccccc1C2=O	20	84*	-7	12	8	31*
CCN(CC)C(=S)SCC(=O)Nc1c(Cl)cccc1Cl	/	/	/	/	-9	/
COc1cccc(C(=O)N2CCN(c3ccc(-c4ccc(C)c(C)c4)nn3)CC2)c1OC	/	/	/	/	9	/
